This assay addresses dTDP-4-dehydrorhamnose reductase (Mycobacterium tuberculosis (strain ATCC 25618 / H37Rv)) + dTDP-4-dehydrorhamnose 3,5-epimerase (Mycobacterium tuberculosis (strain ATCC 25618 / H37Rv)) (UniProt P9WH09+P9WH11). Nature of the assay: M. tuberculosis RmlC/RmlD coupled enzyme inhibitors, primary screen, biochemical, compound mixtures, 384-well, from 1536-well plates (AID 1533). To be noted: RmlC+RmlD coupled enzyme assay, percent inhibition, primary screen in compound mixtures, stronger effect = higher value.

Where [1] appears, read: measured here: mean retest inhibition, at 5.5 µM.

Molecules are shown by their SMILES. The whole screen tested about 160,000 compounds, of which about 45 (0.03%) were called active. No stated cut-off is given here; in the data, active means inhibition mostly above about 34% (no sharp cut-off); inconclusive means no clear call, values can overlap the other calls; inactive means mostly below about 22%. The full list was thinned out, with actives kept by preference.

Chain of dTDP-4-dehydrorhamnose reductase (Mycobacterium tuberculosis (strain ATCC 25618 / H37Rv)) + dTDP-4-dehydrorhamnose 3,5-epimerase (Mycobacterium tuberculosis (strain ATCC 25618 / H37Rv)) (P9WH09 whole entry, looked up): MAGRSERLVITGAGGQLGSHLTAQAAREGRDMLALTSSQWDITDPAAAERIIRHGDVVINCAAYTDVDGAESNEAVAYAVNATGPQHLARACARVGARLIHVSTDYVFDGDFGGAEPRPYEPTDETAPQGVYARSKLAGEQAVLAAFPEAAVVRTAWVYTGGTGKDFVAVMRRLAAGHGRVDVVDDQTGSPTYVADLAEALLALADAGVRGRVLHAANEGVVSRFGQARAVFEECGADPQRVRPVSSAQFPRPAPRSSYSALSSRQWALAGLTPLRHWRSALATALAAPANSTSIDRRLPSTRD
Chain of dTDP-4-dehydrorhamnose reductase (Mycobacterium tuberculosis (strain ATCC 25618 / H37Rv)) + dTDP-4-dehydrorhamnose 3,5-epimerase (Mycobacterium tuberculosis (strain ATCC 25618 / H37Rv)) (P9WH11 whole entry, looked up): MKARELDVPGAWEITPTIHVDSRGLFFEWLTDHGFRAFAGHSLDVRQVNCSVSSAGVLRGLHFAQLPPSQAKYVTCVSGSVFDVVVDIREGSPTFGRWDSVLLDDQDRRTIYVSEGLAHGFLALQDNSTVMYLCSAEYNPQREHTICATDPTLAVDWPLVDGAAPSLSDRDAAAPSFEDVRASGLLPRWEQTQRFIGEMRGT

Regarding `CN1CCN(C2=NCCO2)CC1`, the inhibition (usually the relative decrease from the control value, in per cent) (at 3.6 µM) is -5.76% (inactive).
The same measure, in the same setting: as for `O=C1/C(=C/c2coc3ccc(O)cc3c2=O)SC(=S)N1c1ccccc1`, the figure is -8.54% (inactive); as for `O=C(Nc1cccnc1)c1cc([N+](=O)[O-])ccc1Cl`, -16% (inactive).
As to `OCC1(Cc2ccccc2C(F)(F)F)CCN(Cc2ccncc2)CC1`, under “at 3.6 µM”, the inhibition was 9.49% (inactive).
Still for that read-out and setting: as for `Cc1nc2ccccn2c1C(=O)NN=C1CCN(C)CC1`, the figure is -1.88% (inactive); as for `Cc1nc2cccnc2nc1C`, -6.92% (inactive); as for `CC(=O)N1N=C(c2ccncc2)OC1(Cc1ccccc1)Cc1ccccc1`, 9.53% (inactive).
Same read-out and setting: as for `Cc1ccc(OCC(=O)Nc2nnc(-c3ccco3)s2)cc1`, the figure is -5.61% (inactive); as for `O=S(=O)(NCCc1csc(-c2ccccc2)n1)c1cccnc1`, 4.16% (inactive).
As to `Cc1cc(C)c(NC(=O)CN2C(=O)NC(Cc3ccccc3)C2=O)c(C)c1` (stereo not drawn), the inhibition was 43.2% (inactive) (at 3.6 µM) and 7.39% under setting [1].
On to `Cc1cccn2c(CNCC(C)Oc3cccnc3)c(C(=O)N3CCOCC3)nc12` (stereo not drawn), for which, where the note is “at 3.6 µM”, the inhibition was 7.78% (inactive).
On to `O=C(C[n+]1cc(-c2ccc(Cl)c(Cl)c2)n2c1CCC2)c1cccs1`, for which the inhibition (at 3.6 µM) was 2.29% (inactive).
On the same count and under the same terms, as for `CCOc1ccc(NS(=O)(=O)c2cc(C)c(C)cc2C)cc1`, the figure is -11.4% (inactive); as for `COc1ccc(C(C(=O)NC(C)(C)C)N(C(=O)Cn2nnc3ccccc32)c2ccc(C(C)=O)cc2)cc1O` (stereo not drawn), 11.7% (inactive).
As for `CNC(=O)C(NC(=O)c1ccccc1)=C(C)C`, the inhibition (at 3.6 µM) was 3.15% (inactive).
Consider `O=C(CCCl)Nc1ccc(S(=O)(=O)NCc2ccco2)cc1`, for which, for the setting “at 3.6 µM”, the inhibition is 4.49% (inactive).
The same measure, in the same setting: as for `C=CCc1cccc2cc(C(=O)NC3CCCC3)c(=O)oc12`, the figure is 3.42% (inactive); as for `Fc1cccc2ncnc(OCc3ccccc3)c12`, 3.36% (inactive).
On the same count and under the same terms, in the case of `COc1ccc(CCN2C(=O)N(c3ccc(OC)cc3)C(=O)C2CC(=O)Nc2ccc(OC)cc2)cc1` (stereo not drawn) it was -9.07% (inactive); in that of `COc1ccc(/C=N/NS(=O)(=O)c2ccc(NC(C)=O)cc2)cc1`, 10.1% (inactive).
As for `Cc1cc(N2CCN(c3ccc(F)cc3)CC2)n2ncnc2n1`, the inhibition (at 3.6 µM) is 15.1% (inactive).
Same read-out and setting: in the case of `O=C(Nc1ccc(-c2ccc3nncn3n2)cc1)C1CCCCC1` it was -6.47% (inactive); in that of `CCn1c(SCC(=O)Nc2sc(C)c(C)c2C#N)nnc1C1CC1`, -13.3% (inactive); in that of `CC(=O)NC(CC(=O)Nc1nccs1)c1ccccc1` (stereo not drawn), 3.67% (inactive).
In the case of `CC(C)=C(NC(=O)c1ccccc1)C(=O)N/N=C(\C)c1ccccc1O`, the inhibition reads like this: (at 3.6 µM) 51.8% (active); under setting [1], 31.3%.
Regarding `COCCSc1nnc(NC(=O)c2cc(OC)c(OC)cc2[N+](=O)[O-])s1`, where the note is “at 3.6 µM”, the inhibition is 15.5% (inactive).
In the case of `Cn1c(SCC(=O)Nc2ccc(Cl)cc2)nc(O)cc1=O`, the inhibition (at 3.6 µM) is 3.67% (inactive).
Still for that read-out and setting: as for `O=C(NC1C2CC3CC(C2)CC1C3)c1ccc(N2CCNCC2)c([N+](=O)[O-])c1` (stereo not drawn), the figure is -17.8% (inactive); as for `O=C1/C(=C/c2cccs2)SC(=S)N1C1CCS(=O)(=O)C1` (stereo not drawn), 1.03% (inactive); as for `COC(=O)c1ccc(COc2ccc(/C=N/NC(=O)C(=O)Nc3ccc(OC)cc3)cc2OC)o1`, -13.4% (inactive).
Regarding `OC(c1ccccc1)C(CN1CCOCC1)c1ccccc1` (stereo not drawn), for the setting “at 3.6 µM”, the inhibition is 7.15% (inactive).
Turning to `COC(=O)c1ccccc1N=Nc1c(C)[nH][nH]c1=O`, where the note is “at 3.6 µM”, the inhibition is -10.6% (inactive).
In the case of `CC(C)OCCCNC(=O)c1ccc(C2SCC(=O)N2Cc2ccco2)cc1` (stereo not drawn), the inhibition (at 3.6 µM) was 1.23% (inactive).
On the same count and under the same terms, as for `CCn1c2ccccc2c2cc(NC(=O)Nc3ccc([N+](=O)[O-])cc3C)ccc21`, the figure is 14.1% (inactive).
For the compound `O=C(NCc1ccncc1)NC12CC3CC(CC(C3)C1)C2`, the inhibition (at 3.6 µM) is 4.57% (inactive).
Same read-out and setting: in the case of `COc1ccc(C2=NN(C(=O)CCC(=O)O)C(c3cccs3)C2)cc1OC` (stereo not drawn) it was -7.36% (inactive); in that of `COc1ccc(CNC(=O)C(Cc2ccccc2)n2cccc2)cc1` (stereo not drawn), 6.07% (inactive).
On the same count and under the same terms, in the case of `Cn1c(SCC(=O)c2ccc(F)cc2)nnc1-c1ccccn1` it was -3.85% (inactive).
The same measure, in the same setting: as for `CN1CCc2nc(SC(C(=O)O)c3ccccc3)c(C#N)c(-c3cccs3)c2C1` (stereo not drawn), the figure is -14.8% (inactive); as for `O=S(=O)(Nc1ccc(OC(F)(F)F)cc1)c1cccc2nonc12`, 4.95% (inactive).
For `COc1cc(CN2CCNC(=O)C2CC(=O)NCCc2ncccc2C)cc(OC)c1` (stereo not drawn), the inhibition (at 3.6 µM) is -11.4% (inactive).
The same measure, in the same setting: in the case of `COc1ccc(Nc2cc(=O)n(-c3ccccc3)c3c2c(=O)n(C)c(=O)n3C)cc1` it was 13.6% (inactive); in that of `Cc1c(Cc2ccccc2)c(=O)oc2cc(OCC(N)=O)ccc12`, -14.1% (inactive); in that of `O=C(Cc1ccccc1Cl)N1CCN(c2ccccn2)CC1`, -5.39% (inactive).
On the same count and under the same terms, as for `O=C(Nc1nc2ccc([N+](=O)[O-])cc2s1)c1ccncc1`, the figure is 8.08% (inactive).
The same measure, in the same setting: as for `Oc1oc(-c2ccccc2Br)nc1/C=N/c1ccccn1`, the figure is 2.05% (inactive); as for `O=[N+]([O-])/C(N=Nc1ccccc1)=N\Nc1ccccc1`, -9.57% (inactive); as for `CC(=O)Nc1ccc(CC#N)cc1`, -7.92% (inactive).
As to `CN(C)C(=O)c1nc2ccc(Cl)cn2c1CNCc1cccc(OC(F)(F)F)c1`, the inhibition (at 3.6 µM) is 10.5% (inactive).
Same read-out and setting: in the case of `O=S(=O)(NC(=S)Nc1ccccc1)c1ccc(F)cc1` it was -3.25% (inactive).
With `C/C(=C\c1ccco1)CN1CCC(N2CCC(C(=O)N3CCOCC3)CC2)CC1`, the inhibition (at 3.6 µM) was 3.12% (inactive).

For the origin of these results see PubChem BioAssay AID1533 (PCMD, 2009).
